Assay [1] in a line: HepG2 liver cancer cell viability effects, profiling panel, resazurin fluorescence, 24 h, PK04 Diversity Set (AID 1172). Also: test concentration not given here. Conditions: higher = more signal. (The colour change of resazurin is a common sign of viable cells or microbes.)
Assay [2] can be described thus: basal S. cerevisiae growth modulation, no modifier, primary screen, OD600, strain BY4716, 24 h, basal condition (AID 1173). Conditions: OD600, 24 h, higher = more signal, called active from +8 up or from −8 down.
Assay [3] in a line: MM1S myeloma cell viability, profiling panel, resazurin fluorescence, basal, 24 h, PK04 Diversity Set (AID 1174). Also: test concentration not given here. Particulars: higher = more signal, called active from +8 up or from −8 down.
Assay [4] has as its target Dihydroorotate dehydrogenase (quinone), mitochondrial (Plasmodium falciparum (isolate 3D7)) (UniProt Q08210). The assay can be described thus: PfDHODH enzyme inhibitors, primary screen, biochemical, C-terminal His tag, absorbance 600 nm (AID 1175).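 Also: recombinant parasite enzyme with a five histidine tag at its C terminus; test concentration not given here.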 Particulars: DCIP absorbance 600 nm, higher = more signal, called active from +8 up or from −8 down.
A short description of assay [5]: P. aeruginosa biofilm formation inhibitors, primary screen, strain PAO1, LB-PBS medium, absorbance 600 nm (AID 1176). Also: test concentration not given here. Particulars: P. aeruginosa PAO1 growth/biofilm, A600, 12 h; higher = more signal.
The nature of assay [6]: S. cerevisiae RM11-1a growth modifiers, primary screen, strain RM11-1a, OD600, basal, 24 h (AID 1177).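 Also: cultures grown under basal conditions with no added stressor; test concentration not given here.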 Conditions: OD600, 24 h, higher = more signal, called active from +8 up or from −8 down.
Assay [7] in a line: E. coli acrAB mutant growth effects, primary screen, E. coli filamentation inducers, strain DRC39, OD650, 24 h (AID 1178).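 Also: growth measured as culture turbidity by optical density at 650 nm; test concentration not given here.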 Particulars: higher = more signal, called active from +8 up or from −8 down.
Assay [8] is described as follows: E. coli acrAB mutant growth effects, primary screen, E. coli filamentation inducers, strain DRC39, OD650, 48 h (AID 1179).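 Also: screen aims at cell division blockers that make cells filament.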 Particulars: E. coli DRC39 delta-acrAB growth, higher = more signal, called active from +8 up or from −8 down.
Assay [9] in a line: RPMI8226 myeloma cell viability, profiling panel, resazurin fluorescence, basal, 24 h, PK04 Diversity Set (AID 1180).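 Also: RPMI8826 multiple myeloma cell line at 5000 cells per well; test concentration not given here.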 Particulars: higher = more signal.
Assay [10] deals with E3 ubiquitin-protein ligase XIAP (Homo sapiens) (UniProt P98170). The assay can be described thus: XIAP binders, primary screen, biophysical, small-molecule microarray, fluorescence 635 nm (AID 1181).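 Also: score merges 667 nm emission and signal to noise over triplicate slides.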 Conditions: small-molecule microarray binding, higher = more signal.

Activity calls are given as the source filed them. Unless noted, no rule for the calls is given here.

Chain of E3 ubiquitin-protein ligase XIAP (Homo sapiens) (P98170 whole entry, looked up): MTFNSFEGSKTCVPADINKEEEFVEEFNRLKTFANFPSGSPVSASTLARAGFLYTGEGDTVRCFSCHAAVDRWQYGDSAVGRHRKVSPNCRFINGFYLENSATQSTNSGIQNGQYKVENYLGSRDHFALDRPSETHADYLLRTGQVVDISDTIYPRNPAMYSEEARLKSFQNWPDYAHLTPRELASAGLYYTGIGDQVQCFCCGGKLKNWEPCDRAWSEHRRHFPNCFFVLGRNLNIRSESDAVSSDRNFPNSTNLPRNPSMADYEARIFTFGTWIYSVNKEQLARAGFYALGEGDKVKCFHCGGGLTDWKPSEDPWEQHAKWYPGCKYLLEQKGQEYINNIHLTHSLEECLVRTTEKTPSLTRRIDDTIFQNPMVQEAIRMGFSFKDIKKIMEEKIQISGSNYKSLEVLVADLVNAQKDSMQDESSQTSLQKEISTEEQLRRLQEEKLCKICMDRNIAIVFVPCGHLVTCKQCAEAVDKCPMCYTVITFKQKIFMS
Chain of Dihydroorotate dehydrogenase (quinone), mitochondrial (Plasmodium falciparum (isolate 3D7)) (Q08210 whole entry, looked up): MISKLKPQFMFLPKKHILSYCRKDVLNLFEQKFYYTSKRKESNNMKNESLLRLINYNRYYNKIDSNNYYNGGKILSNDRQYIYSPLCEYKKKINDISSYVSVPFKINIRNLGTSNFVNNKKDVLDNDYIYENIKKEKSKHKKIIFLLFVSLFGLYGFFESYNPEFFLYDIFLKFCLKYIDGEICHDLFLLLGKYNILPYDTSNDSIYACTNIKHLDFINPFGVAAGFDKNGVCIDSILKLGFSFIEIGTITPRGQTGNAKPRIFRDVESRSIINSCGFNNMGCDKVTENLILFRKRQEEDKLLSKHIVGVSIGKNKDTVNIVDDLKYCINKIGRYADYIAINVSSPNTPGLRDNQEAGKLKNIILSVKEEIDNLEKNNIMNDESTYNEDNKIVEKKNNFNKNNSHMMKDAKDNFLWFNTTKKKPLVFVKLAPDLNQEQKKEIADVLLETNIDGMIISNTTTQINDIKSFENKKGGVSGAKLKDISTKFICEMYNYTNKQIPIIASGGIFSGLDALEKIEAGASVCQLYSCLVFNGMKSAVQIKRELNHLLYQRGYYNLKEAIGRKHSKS

With `COCCOC(=O)N1C(=O)[C@@]2(c3ccccc31)[C@H](c1ccc(OCCO)cc1)N1[C@H](c3ccccc3)[C@H](c3ccccc3)OC(=O)[C@H]1[C@@H]2C(=O)NC[C@H](O)c1ccccc1`, the z-score in assay [1] is 0.37; in [2], 1.96 (inactive); in [3], -0.261 (inactive); in [5], 2.32 (inactive); in [6], 2.94 (inactive); in assay [7], 0.271 (inactive). Also, the z-score was 0.193 (inactive) in assay [8] and -0.25 in assay [9]. For the same molecule, the composite z-score in [4] was -1.93 (inactive); in assay [10], -0.148.

Take `COc1ccc([Si](C)(C)[C@@H]2[C@@H](CCO)O[C@]3(C(=O)N(Cc4ccccc4)c4ccc(N5C(=O)COc6ccccc65)cc43)[C@H]2C)cc1`: the z-score in assay [1] is 1.52; in assay [2], 2.09 (inactive); in [3], -0.657 (inactive); in assay [5], 1.2 (inactive); in [6] it was 4.54 (inactive); in assay [7], -0.141 (inactive). The z-score was -0.266 (inactive) in assay [8] and -0.976 in assay [9]. For the same molecule, the composite z-score in assay [4] was -0.0636 (inactive); in assay [10], -0.0599.

With `CCCCC=C[C@@H](NC(=O)CCc1ccccc1)c1ccccc1`, the z-score was -1.61 in assay [1]; 0.927 (inactive) in [2]; -2.09 (inactive) in assay [3]; 1.16 (inactive) in assay [5]; 0.929 (inactive) in [6]; -0.0955 (inactive) in assay [7]. Besides, the results for the z-score in [8] and in assay [9] were -0.169 (inactive) and -3.6, respectively. The composite z-score is -0.739 (inactive) in assay [4] and -0.154 in assay [10].

On to `CCCCCCCCCCC(O)C1C=CC2C(=O)NC(=O)C2N1Nc1ccccn1` (stereo not given), for which the z-score in assay [1] is -2.19; in [2] it was -10.4 (active); in [3] it was -2.8 (inactive); in [5], 2.43 (inactive); in assay [6], -5.05 (inactive); in [7] it was -2.29 (inactive). The z-score in assay [8] was -3.65 (inactive); in assay [9], -1.64. For the same molecule, the composite z-score was 0.364 (inactive) in [4] and 0.0153 in [10].

With `O=C1NC(=O)C2C1C=CC(C(O)c1ccc(-c3ccccc3)s1)N2Nc1ccccn1` (stereo not given), the z-score in assay [1] was -1.04; in assay [2], 1.14 (inactive); in [3] it was -1.12 (inactive); in [5] it was 1.23 (inactive); in assay [6], 0.347 (inactive); in assay [7], 0.547 (inactive). Besides, the z-score is 0.193 (inactive) in [8] and -1.17 in [9]. Further, the composite z-score in assay [4] was 1.24 (inactive); in assay [10], 0.549.

As to `C=C(/C(=C/C[C@@H](OC(=O)c1ccncc1)c1ccccc1OCCO)c1cnc2ccccc2c1)C(C)C`, the z-score in assay [1] is -1.11; in assay [2], -18.3 (active); in assay [3], -0.807 (inactive); in assay [5], 0.485 (inactive); in assay [6] it was -21.9 (active); in assay [7] it was -0.328 (inactive). For the same molecule, the z-score in [8] is -0.805 (inactive); in [9] it was -0.365. Moreover, the composite z-score in assay [4] is -6.99 (inactive); in assay [10], 0.326.

As for `C=CC[C@@]1(C(=O)NCCN2CCOCC2)N=C(c2ccc(OCCCO)cc2)O[C@@H]1c1ccccc1`, the z-score was 0.255 in assay [1]; -0.0792 (inactive) in assay [2]; 0.275 (inactive) in assay [3]; 1.13 (inactive) in [5]; 1.45 (inactive) in assay [6]; 0.297 (inactive) in assay [7]. Also, the z-score in assay [8] is -0.483 (inactive); in assay [9], 0.482. For the same molecule, the composite z-score in [4] was 1.61 (inactive); in [10] it was -0.237.

As to `CN1C(=O)C2C=CC(C(O)c3cccc4ccccc34)N(NC(=O)OC(C)(C)C)C2C1=O` (stereo not given), the z-score in assay [1] is -1.12; in assay [2] it was -3.8 (inactive); in assay [3], -0.776 (inactive); in assay [5], 0.378 (inactive); in assay [6], -0.0808 (inactive); in assay [7], -0.555 (inactive). Also, the results for the z-score in assay [8] and in [9] were -0.403 (inactive) and -0.693, respectively. Further, the composite z-score was -0.878 (inactive) in assay [4] and 0.156 in assay [10].

On to `COCCOC(=O)N1C(=O)[C@@]2(c3cc(C#CC4(O)CCCCCC4)ccc31)[C@H](C(=O)N1CCN(c3ncccn3)CC1)[C@H]1C(=O)O[C@H](c3ccccc3)[C@H](c3ccccc3)N1[C@@H]2c1ccc(O)cc1`, for which the z-score in assay [1] is -0.597; in assay [2], 1.04 (inactive); in [3], -0.0906 (inactive); in assay [5], 0.545 (inactive); in [6], 2.1 (inactive); in assay [7], -0.19 (inactive). Moreover, the figures for the z-score in assay [8] and in assay [9] were 0.37 (inactive) and 0.74, respectively. The composite z-score in [4] was 0.59 (inactive); in [10] it was -0.177.

For `C=CCOC(=O)[C@H]1[C@@H]2C(=O)O[C@@H](c3ccccc3)[C@@H](c3ccccc3)N2[C@@H](c2ccc(OCCOC(=O)[C@H]3C[C@H]4C(=O)N[C@@H](CCCCN(C)C)C(=O)N4[C@H]3c3ccc(O)cc3)cc2)[C@]12C(=O)Nc1ccccc12`, the z-score in assay [1] was 0.569; in [2], -2.35 (inactive); in assay [3], 0.95 (inactive); in assay [5], -0.723 (inactive); in assay [6], 0.719 (inactive); in [7], 0.172 (inactive). The z-score in assay [8] was -0.739 (inactive); in assay [9], 0.828. Moreover, the composite z-score in assay [4] was 0.279 (inactive); in assay [10] it was 0.0425.

On to `COc1ccc([Si](C)(C)[C@@H]2[C@@H](CC(=O)N(CCO)Cc3ccccc3)O[C@]3(C(=O)N(Cc4ccc(N5CCOC5=O)cc4)c4ccccc43)[C@H]2C)cc1`, for which the z-score in assay [1] was -1.12; in [2], 0.613 (inactive); in [3], -1.85 (inactive); in assay [5] it was 1.77 (inactive); in [6], 0.953 (inactive); in [7], 1.16 (inactive). Also, the z-score is 0.307 (inactive) in [8] and -2.31 in assay [9]. The composite z-score in assay [4] is -0.0014 (inactive); in assay [10], -0.0333.

The record behind these values is PubChem BioAssay.
